WRN helicase inh-1: blocks human WRN helicase | WRN helicase unwinding, fluorescent forked duplex, kinetic | AID 651768 | actives 0.46% (n = 360,000) | Q14191 | Potency, µM (doses to about 114 µM), most hits filed as inhibitors; note: nearly all actives have a fitted effect of over 55% in size
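Screening of the MLSMR collection measured strand separation of a quenched forked DNA duplex (100 nM) by 20 nM WRN with 2 mM ATP, all final. Compounds were preincubated with enzyme 15 min at room temperature.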
L3MBTL1 block: inhibitors of human L3MBTL1; Q9Y468; AlphaScreen L3MBTL1–H3K9me1 peptide binding; Potency, µM (top dose mostly 57.1 µM), usual class: inhibitors; actives 0.66% (n = 230,000); AID 485360; note: nearly all actives have a fitted effect of over 60% in size
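Displacement of a biotinylated histone H3(1-15) peptide monomethylated at Lys9 (75 nM) from L3MBTL1 (50 nM) was measured by AlphaScreen after a 30 min room-temperature compound incubation; cefsulodin titration served as intraplate control.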
RECQ1 inh: RECQ1 (human) helicase inhibition; P46063; AID 2549; actives 0.54% (n = 240,000); RECQ1 DNA unwinding, red fluorescence kinetic read; Potency, µM (top dose mostly 57.3 µM), actives largely listed as inhibitors; note: nearly all actives have a fitted effect of over 30% in size
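50 nM RECQ1T1 preincubated 15 min with compound in Tris pH 8.0 buffer with MgCl2, DTT, Tween-20 and 2.5 ug/ml poly(dI-dC); started with 200 nM TAMRA/BHQ-2 forked duplex and 2 mM ATP. Unwinding read as fluorescence (525/598 nm), two reads 2 h apart.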
BLM helicase inh-1: inhibitors of human Bloom syndrome helicase BLM. recombinant BLM DNA unwinding, fluorescence dequenching. Potency, µM (top dose mostly 56.1 µM), most hits filed as inhibitors. P54132. actives 0.2% (n = 350,000); note: nearly all actives have a fitted effect of over 35% in size
Target sequence (P54132 whole entry, looked up): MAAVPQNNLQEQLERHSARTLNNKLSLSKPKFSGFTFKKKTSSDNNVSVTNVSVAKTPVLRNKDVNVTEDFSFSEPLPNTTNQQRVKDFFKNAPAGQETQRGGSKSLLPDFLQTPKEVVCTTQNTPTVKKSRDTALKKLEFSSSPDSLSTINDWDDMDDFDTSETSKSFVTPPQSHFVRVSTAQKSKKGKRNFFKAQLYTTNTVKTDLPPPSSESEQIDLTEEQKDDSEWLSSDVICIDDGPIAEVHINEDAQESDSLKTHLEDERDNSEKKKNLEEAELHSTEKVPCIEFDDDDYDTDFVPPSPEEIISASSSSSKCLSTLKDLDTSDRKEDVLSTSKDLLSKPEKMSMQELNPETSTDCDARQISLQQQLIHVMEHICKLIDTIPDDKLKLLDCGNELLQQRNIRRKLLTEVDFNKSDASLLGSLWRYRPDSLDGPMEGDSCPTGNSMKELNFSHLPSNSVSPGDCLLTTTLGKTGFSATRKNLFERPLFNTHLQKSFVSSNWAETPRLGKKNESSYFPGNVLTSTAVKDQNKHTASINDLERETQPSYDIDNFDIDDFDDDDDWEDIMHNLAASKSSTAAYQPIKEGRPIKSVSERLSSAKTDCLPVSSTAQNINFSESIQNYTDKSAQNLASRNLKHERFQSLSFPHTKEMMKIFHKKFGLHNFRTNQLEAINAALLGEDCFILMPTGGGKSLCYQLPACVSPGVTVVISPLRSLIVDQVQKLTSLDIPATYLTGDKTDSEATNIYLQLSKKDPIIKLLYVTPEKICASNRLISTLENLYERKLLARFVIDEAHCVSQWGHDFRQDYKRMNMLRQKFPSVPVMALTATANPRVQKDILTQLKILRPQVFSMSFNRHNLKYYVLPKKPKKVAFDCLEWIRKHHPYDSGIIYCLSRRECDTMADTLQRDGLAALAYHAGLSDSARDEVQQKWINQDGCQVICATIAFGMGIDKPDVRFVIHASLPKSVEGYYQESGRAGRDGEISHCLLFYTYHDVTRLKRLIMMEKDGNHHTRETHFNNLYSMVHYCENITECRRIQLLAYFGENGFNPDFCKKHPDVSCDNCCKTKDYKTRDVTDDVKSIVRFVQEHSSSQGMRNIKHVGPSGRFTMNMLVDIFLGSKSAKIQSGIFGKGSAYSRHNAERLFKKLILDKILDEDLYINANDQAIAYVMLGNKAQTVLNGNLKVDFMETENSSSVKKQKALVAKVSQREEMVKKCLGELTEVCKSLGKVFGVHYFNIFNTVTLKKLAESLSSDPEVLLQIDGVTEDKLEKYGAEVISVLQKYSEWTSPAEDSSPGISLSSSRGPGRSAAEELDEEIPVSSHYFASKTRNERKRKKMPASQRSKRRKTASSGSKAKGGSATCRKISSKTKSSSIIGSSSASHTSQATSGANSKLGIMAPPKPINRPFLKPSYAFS
APEX1 inh: blocks human APE1 abasic DNA cleavage | P27695 | recombinant APE1, TAMRA/BHQ-2 abasic DNA cleavage fluorescence | Potency, µM (highest dose often 65.8 µM), most hits filed as inhibitors | actives 0.35% (n = 350,000) | AID 2517; note: nearly all actives have a fitted effect of over 55% in size
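Enzyme (0.75 nM final) and test compound are incubated 15 min at room temperature before adding 50 nM quenched THF abasic-site duplex. Cleavage dequenches TAMRA, followed at 525/598 nm over three reads one minute apart.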
WRN helicase inh-2: WRN helicase inhibition, cherry-pick retest; AID 720497; shares compounds with WRN helicase inh-1; actives 63% (n = 610); WRN helicase DNA unwinding, fluorescence kinetic; Potency, µM (highest dose often 57.1 µM), actives largely listed as inhibitors; note: nearly all actives have a fitted effect of over 65% in size
TO displacement: binds DNA, flagged in WRN inhibitor counterscreen | shares compounds with WRN helicase inh-1 | thiazole orange DNA binding displacement, fluorescence | Potency, µM (doses to about 57.1 µM), usual class: inhibitors | actives 10% (n = 610) | AID 720499;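 note: drop in dye fluorescence marks compound binding to DNA; nearly all actives have a fitted effect of over 60% in size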
BLM helicase inh-2: counter-screen for WRN helicase inhibitors: human BLM helicase inhibition | AID 720503 | actives 60% (n = 610) | Potency, µM (titrated, usually from 57.1 µM), most hits filed as inhibitors | shares compounds with WRN helicase inh-1 | Recombinant BLM helicase DNA unwinding, red fluorescence; note: nearly all actives have a fitted effect of over 60% in size
Hits are given with their value; . = inactive; ? = inconclusive; / = not tested or not shown; [ ] = another dose, or the depositor's remark. Only some compounds are listed: those with a hit (about 0.92% of all), similar ones and a draw of the others. Calls come from the whole dose curve; as a rule, active = well fitted curve in the direction sought with a large enough effect; inconclusive = small, poorly fitted or top-dose-only effect, or another doubt; inactive = no such curve, though single readings can be large; an effect the other way counts as inactive or inconclusive.

SMILES	WRN helicase inh-1	L3MBTL1 block	RECQ1 inh	BLM helicase inh-1	APEX1 inh	WRN helicase inh-2	TO displacement	BLM helicase inh-2
CCn1c(=O)n(CC)c2cc(N3CCCC3)c(NC(=O)Nc3cc(C)cc(C)c3)cc21	/	/	/	.	/	/	/	/
COc1ccc(/C=C2\C(=O)ON=C2c2ccccc2)cc1	31.6µM	/	/	.	.	.	.	.
CCCCCCCCCCCCCCC/C=C/[C@@H](O)[C@H](NC(=O)CCCCCCCCCCCCC)OC (tested in a mixture with another compound)	/	/	.	/	.	/	/	/
CC(C)S(=O)(=O)C1=NSC2=NC(=O)/C(=C\c3ccc(-c4ccccc4)o3)C(=N)N21	?	.	.	.	.	/	/	/
O=C(CCN1C(=O)/C(=C/c2ccco2)SC1=S)Nc1ccc(C(=O)O)c(O)c1	45µM	/	/	.	21µM	17µM	.	22µM
O=c1cc(-c2ccccc2)oc2c(O)c(O)ccc12	/	/	.	.	?	/	/	/
N[C@H]1CCN(O)C1=O	/	/	.	.	.	/	/	/
O=C(/C=C/c1ccccc1)N1CCN(Cc2cc(=O)n3nc(-c4ccccc4Cl)sc3n2)CC1	/	/	/	.	/	/	/	/
COc1ccc(NC(=O)CN(C)CC(=O)Nc2ccccc2SC)cc1	28µM	.	.	.	.	.	.	.
CC(NC(=O)CCC(=O)Nc1ccccc1O)c1ccccc1 (stereo unspecified)	.	/	/	/	/	/	/	/
COc1cc(-c2cnc3c(NC=O)cc(-c4cccc(NC(C)=O)c4)cn23)cc(OC)c1OC	25.1µM	/	/	/	/	9.61µM	.	15.2µM
CCN(CC)C(=O)CSc1nc2ccccc2c(=O)n1-c1cccc(OC)c1	.	/	.	.	.	/	/	/
CCN(CC)c1ccc(N=C2C=CC(=O)C=C2NC(C)=O)cc1	17.8µM	/	/	/	/	.	.	.
CC#CCN1c2ccccc2[C@]23C[C@@H](C(=O)OC)N(S(=O)(=O)c4c(C)noc4C)C2=NC(C(=O)OC)=C(C(=O)OC)[C@H]13	/	/	.[11.5 µM]	.[12.4 µM]	.[12.4 µM]	/	/	/
COc1cccc(/C=C2/C(=O)NN(c3ccc(Br)cc3)C2=O)c1O	0.67µM	.	/	.	.	17.1µM	.	6.81µM
COc1ccc(NC(=O)/C(Cl)=C(/Cl)S(=O)(=O)Cc2ccccc2)cn1	11.9µM	/	.	.	.	?	.	.
CCOc1cccc(CNc2ccc(O)cc2)c1OCc1ccc(Cl)cc1Cl	?	?	.	?	?	.	.	?
C#CCN1C(=O)S/C(=C\c2ccc(-c3ccc(Cl)c(C(=O)O)c3)o2)C1=O	.[11.6 µM]	?	/	.	.	/	/	/
O=C(O)CN1C(=O)/C(=C\C(Br)=C\c2ccccc2)SC1=S	?	/	/	.	.	22µM	.	22µM
CCCCC(=O)N/N=C/c1ccc(-c2ccc([N+](=O)[O-])cc2)o1	.	.	.	.	.	/	/	/
O=C(CCCOc1ccccc1)N1CCN(S(=O)(=O)c2ccc(Cl)cc2)CC1	.	.	/	/	.	/	/	/
COc1ccc([N+](=O)[O-])c(S(=O)(=O)c2ccccc2)n1	31.6µM	.	.	.	.	?	.	.
CCN(CC)c1ccc(/C=C2/C(=O)c3ccc(C(=O)O)cc3C2=O)cc1	35.5µM	25.1µM	.	.	?	24.1µM	.	?
CCOC(=O)C1CCCN(C(=O)c2cc(-c3ccco3)nc3ccccc23)C1 (stereo unspecified)	31.6µM	3.55µM	/	/	8.44µM	13.6µM	?	1.71µM
CC1=NN(c2ccccc2)C(=O)C1/C=C1\NC(=S)NC1=O (stereo unspecified)	28µM	/	.	.	.	8.6µM	.	17µM
SMILES	WRN helicase inh-1	L3MBTL1 block	RECQ1 inh	BLM helicase inh-1	APEX1 inh	WRN helicase inh-2	TO displacement	BLM helicase inh-2
COc1cc([N+](=O)[O-])cc(/C=N/NC(=O)C(O)(c2ccccc2)c2ccccc2)c1O	.	.	/	.	.	/	/	/
CC(Sc1nnc(COc2ccccc2)n1Cc1ccccc1)C(=O)O (stereo unspecified)	.	.	.	.	.	/	/	/
Fc1ccc(C2=Nc3cccc4cccc(c34)N2)cc1	.	.	.	.	.	/	/	/
COc1cccc(-c2csc(N3CCC(C(N)=O)CC3)n2)c1	/	/	/	/	.	/	/	/
CCN(c1ccccc1)S(=O)(=O)c1cc(C(=O)OCC(=O)c2c(N)n(C)c(=O)n(C)c2=O)ccc1C	31.6µM	/	/	/	/	24.1µM	?	7.64µM
CC1=C(C)CS(=O)N(S(=O)(=O)c2ccccc2)C1 (stereo unspecified)	39.8µM	/	.	.	.	.	.	.
Cc1ccc(NC(=O)CN(C)C(=O)c2cccc(-n3cccc3)c2)cc1	35.5µM	3.98µM	/	/	0.947µM	7.64µM	.	2.15µM
COc1ccc([N+](=O)[O-])c(S(=O)(=O)c2ccc(Cl)cc2)n1	15.8µM	.	.	.	?	?	.	.
COc1cccc(CNc2nc3c(-c4ccccc4)nnn3c3ccccc23)c1	/	/	/	.	/	/	/	/
CCNc1c(NC(=O)c2cc(OCC)c(OCC)c(OCC)c2)c(=O)oc2ccccc12	/	/	/	.	/	/	/	/
Nc1c(S(=O)(=O)O)cc(NC(=O)c2ccccc2)c2c1C(=O)c1ccccc1C2=O	28.2µM	/	/	?	21.2µM	12.1µM	10.8µM	19.2µM
CN1/C(=C\C=C2/C(=O)Oc3ccccc3C2=O)C(C)(C)c2ccccc21	26.7µM	.	.	/	.	15.2µM	/	.
C/C(=N/Nc1ccc(C(=O)O)cc1)c1ccc2c(c1)Nc1ccccc1S2	.[11.6 µM]	/	/	/	/	/	/	/
Cc1cccc(C(=O)Nc2c(C(=O)NCc3ccc(Cl)cc3)sc3nc(C)cc(C)c23)c1	/	/	/	.	/	/	/	/
C=C1C=C(C(F)F)n2ncc(C(=O)NCCc3ccccc3Cl)c2N1	/	/	/	/	.	/	/	/
COc1cc(NS(=O)(=O)c2ccc(NC(=S)NC(=O)/C=C/c3ccco3)cc2)ncn1	14.1µM	?	.	.	?	15.2µM	.	15.2µM
N#Cc1cccc(-c2noc(-c3ccccc3F)n2)c1	/	/	/	/	.	/	/	/
COc1cc(/C=C2\C(=O)N(CCC#N)N=C2C)ccc1OCC(=O)Nc1ccccc1	?	.	.	.	.	?	.	17µM
OC[C@@H](O)C(O)[C@H](O)[C@H](O)CO (stereo partly specified)	/	/	.	.	.	/	/	/
Cc1cc(C2(c3ccc(O)c(C)c3)OC(=O)c3ccccc32)ccc1O	.	?	.	.	?	/	/	/
Cc1ccc2c(CC(=O)NCc3ccc4c(c3)OCO4)coc2c1	.	/	.	.	.	/	/	/
CCC1CN(C(=O)Nc2cc(C)ccc2OC)c2cc(Cl)ccc2O1 (stereo unspecified)	/	/	/	.	/	/	/	/
CC(C)Cc1ccc(C(C)/C=C2/CCC(CN3CCCCC3)C2=O)cc1 (stereo unspecified)	35.5µM	/	/	/	/	.	.	?

Bioassay records: PubChem BioAssay, National Center for Advancing Translational Sciences (NCATS)
